# Data as given in paper PMC4336329 (PLoS ONE, 2015).
# Screen size: about 310,000 compounds; about 14,000 (4.5%) showed an effect of 50% or more. Effects have a minus sign here. This is one part of a sample in which strong results are shown more often than they occur.
# Target: human ether-à-go-go-related gene (hERG) potassium channel (human, UniProt Q12809)
# Assay: primary screen, population patch clamp on CHO cells stably expressing hERG; higher = less effect of the substance
# Description: Briefly, Chinese hamster ovary (CHO) cells stably expressing the hERG channel were dislodged from tissue culture flasks and dispensed into PPC plates. […] During the recording, background leak currents were estimated by a 100 ms step to -80 mV from an initial holding potential of -70 mV and subtracted from the subsequent current measurement. The campaign was conducted in two phases using slight differences in recording protocol. In the first phase, the initial voltage pulse used a 100 ms step to -30 mV from a holding potential of -70 mV, a 2 s conditioning step to +25 mV, and a 2 s test step to -30 mV. During the second phase of the screen, the potential during the conditioning step was raised to +45 mV. In both phases of the campaign, a secondary voltage pulse was applied using the same parameters as the second phase initial pulse. The initial and secondary pulses were applied in the absence of compound, and upon application of 1 μM and 10 μM test concentrations. […]
# 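Further: peak tail current of the secondary pulse compared with the same well before compound.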
# human ether-à-go-go-related gene (hERG) potassium channel, sequence (Q12809 whole entry, looked up): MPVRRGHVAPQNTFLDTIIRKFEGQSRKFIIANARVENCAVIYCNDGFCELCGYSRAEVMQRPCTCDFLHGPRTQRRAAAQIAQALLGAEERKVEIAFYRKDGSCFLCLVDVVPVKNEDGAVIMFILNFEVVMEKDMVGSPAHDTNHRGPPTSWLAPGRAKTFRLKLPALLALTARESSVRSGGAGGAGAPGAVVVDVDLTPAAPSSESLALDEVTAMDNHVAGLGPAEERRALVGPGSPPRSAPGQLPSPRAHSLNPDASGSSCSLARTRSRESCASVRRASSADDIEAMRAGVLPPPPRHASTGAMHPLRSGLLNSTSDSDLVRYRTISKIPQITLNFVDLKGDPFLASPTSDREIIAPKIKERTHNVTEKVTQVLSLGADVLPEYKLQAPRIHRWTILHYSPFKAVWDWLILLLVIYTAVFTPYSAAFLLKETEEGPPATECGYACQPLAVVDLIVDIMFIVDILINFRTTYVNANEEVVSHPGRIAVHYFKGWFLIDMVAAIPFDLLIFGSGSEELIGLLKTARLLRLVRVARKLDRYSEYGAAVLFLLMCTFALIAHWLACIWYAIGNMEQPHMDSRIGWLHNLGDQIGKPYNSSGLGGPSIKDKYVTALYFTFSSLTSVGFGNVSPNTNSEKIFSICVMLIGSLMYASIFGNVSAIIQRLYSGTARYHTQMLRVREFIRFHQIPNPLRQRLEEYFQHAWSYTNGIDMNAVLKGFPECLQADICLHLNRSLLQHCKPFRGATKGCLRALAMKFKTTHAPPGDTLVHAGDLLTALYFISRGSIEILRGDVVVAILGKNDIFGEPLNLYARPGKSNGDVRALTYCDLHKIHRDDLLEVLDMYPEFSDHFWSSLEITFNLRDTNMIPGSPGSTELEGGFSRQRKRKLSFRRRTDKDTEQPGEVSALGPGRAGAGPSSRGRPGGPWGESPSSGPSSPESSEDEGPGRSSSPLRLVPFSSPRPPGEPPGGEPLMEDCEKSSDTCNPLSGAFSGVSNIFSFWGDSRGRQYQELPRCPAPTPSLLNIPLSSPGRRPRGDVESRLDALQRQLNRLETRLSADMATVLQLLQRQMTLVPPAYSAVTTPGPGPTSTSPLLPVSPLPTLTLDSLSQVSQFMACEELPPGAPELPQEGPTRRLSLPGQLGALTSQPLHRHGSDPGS
row,SMILES,"hERG current change (%, negative = inhibition) at 10uM [%]"
1,CN=C1C=C/C(=N/N=c2\ccn(O)cc2C)C=C1C,-32.6
2,COCCCNC(=O)c1cc2c(=O)n3cc(C)ccc3nc2nc1NCC1CCCO1 (centres unmarked),-71.9
3,Cc1cc(/C=N/NC(=O)c2ccc(O)cc2)c(C)n1C1CC1,20.4
4,CC1(C)CC(=O)C2=C(C1)OC(N)=C(C#N)C21CCN(C(=O)OCc2ccccc2)CC1,-2.49
5,O=C(O)c1cccc(S(=O)(=O)N2CCC(n3nnc4cc(C(F)(F)F)ccc43)CC2)c1,20.7
6,O=C(CN1CCN(c2ccccn2)CC1)Nc1ccc(F)cc1.O=C(O)C(=O)O,-47.2
7,Cc1cc(C)nc(-n2cc(C(=O)c3cc(F)ccc3O)cn2)n1,9.85
8,COc1ccc(/C=C/C(=O)NC(=S)N2C[C@H]3C[C@H](C2)c2cccc(=O)n2C3)cc1OC,6.67
9,COc1ccc(-c2nnc(SCC#N)o2)cc1,11.3
10,CCOC(=O)Cn1c2c(c(=N)c3ccccc31)CCC2.Cl,4.06
11,COc1cc2c(cc1OC)C(c1cccs1)N(C(=S)NC(C)C)CC2 (centres unmarked),-40
12,O=C(N/N=C/c1c(O)n(-c2ccccc2)c(=O)[nH]c1=O)c1ccncc1,16.2
13,O=C(NCCc1ccccc1)c1ccc(CS(=O)(=O)Cc2ccccc2F)o1,-19.7
14,CC(=O)c1ccc(N2CCN(C(=O)C3CCCN(S(=O)(=O)c4c(C)[nH]c(=O)[nH]c4=O)C3)CC2)cc1 (centres unmarked),23.4
15,CC[n+]1c(C)n(-c2ccccc2)c2ccc(NC(C)=O)cc21.[I-],11
16,CC(C)(C)CN1CCN(CCCc2ccccc2)C(CCO)C1 (centres unmarked),-53.7
17,CCN1CCN(c2nc(-c3ccccn3)nc3ccccc23)CC1,-56.3
18,COc1ccccc1Oc1ccc2c(c1)C(=O)N(c1ccccc1)C2=O,-3.59
19,Cc1occc1-c1nnc(SCC(=O)N2CCN(c3ccc(F)cc3)CC2)n1C,-58.5

row,SMILES,"hERG current change (%, negative = inhibition) at 10uM [%]"
1,CCS(=O)(=O)N1CCN(Cc2c[nH]c3ccccc23)CC1.O=C(O)C(=O)O,5.44
2,Cc1cc(N2CCN(C)CC2)nc2ccc(NC(=S)NCc3cccs3)cc12,-56.3
3,C=CCn1nc2ccccc2c1OC,3.76
4,Cc1ccc(C2(C)NC(=O)N(CC(=O)N3CCN(S(=O)(=O)c4cccc(F)c4)CC3)C2=O)cc1 (centres unmarked),-65.7
5,O=C(Nc1sc2c(c1C(=O)O)CCCC2)c1ccccc1Cl,11.9
6,CCOC(=O)C1=C(C)N(C)C(=S)NC1c1cc(OC)ccc1OC (centres unmarked),3.73
7,Cc1ccc2c(c1)C(c1ccc(F)cc1)N(C(=O)c1cc3ccccc3oc1=O)CC(=O)N2 (centres unmarked),-55
8,CCn1ncc(Br)c1C(=O)Nc1cc(C(=O)OC)ccc1C(=O)OC,-3.95
9,CCCc1cc(C(=O)Nc2sc3c(c2C(=O)OCC)CCCC3)no1,6.07
10,COc1ccc(CNC(=O)CCCn2nc(C)n3c(cc4sccc43)c2=O)cc1,-1.61
11,CCCC[N+]12CCC(CC1)C(C(O)(c1ccccc1)c1ccccc1)C2.[Br-] (centres unmarked),5.84
12,COc1ccc(C)cc1Nc1n[n+](-c2ccccc2)c(-c2cc(OC)c(OC)cc2Br)s1.[Cl-],-48.9
13,O=C(COC(=O)CCc1c[nH]c2ccccc12)Nc1ccccc1C(F)(F)F,-5.09
14,Clc1ccccc1-c1ccc(/C=N/n2cnnc2)o1,-24.1
15,Nc1ccc(S(=O)(=O)Nc2nc(-c3ccccc3)cc(-c3ccccc3)n2)cc1,21.6
16,CC1CCCC(C)N1CCCNC(=O)Cn1cc2c(n1)CCCC2 (centres unmarked),-3.99
17,COc1cc(/C=N/NC(=O)Cc2ccccc2)cc(OC)c1OC,8.74
18,Fc1ccccc1-c1csc(=Nc2cccnc2)n1CC1CCCO1 (centres unmarked),-16.8
19,CCN(CC)CCNc1nc(-c2ccccc2)c2c(c1C#N)CC(C)(C)OC2,-66.4

row,SMILES,"hERG current change (%, negative = inhibition) at 10uM [%]"
1,CCOc1ccc(NC(=O)CN(C)C(=O)c2ccc(N3CCCCC3)c([N+](=O)[O-])c2)cc1OCC,-57.6
2,COc1ccc(-c2nc(SC(CC(=O)NCCN3CCOCC3)c3cccs3)n[nH]2)cc1 (centres unmarked),1.08
3,O=C(COc1ccc(Br)cc1Cl)NC(=O)NC1CCCC1,-9.03
4,CCCC[N+]12CCC(CC1)C(=C(c1ccccc1)c1ccccc1)C2.[Br-],-72.4
5,CCOC(=O)Cn1c(=O)oc2cc(S(=O)(=O)N3CCc4ccccc43)ccc21,-2.03
6,O=C(CSc1nnc(SCc2ccc(F)cc2)s1)Nc1ccc(C(=O)O)cc1,18.6
7,CCOC(=O)c1sc(NC(=O)CCN2CCN(C)CC2)c(C(=O)OCC)c1C,-79
8,COc1ccc(S(=O)(=O)N2CCOCC2)c(Cl)c1Cl,-18.3
9,CN1CCN(C(=O)c2cnn(-c3ccccc3)c2NC(=O)c2ccccc2Br)CC1,3.72
10,CN1CCN(c2cc([N+](=O)[O-])ccc2Cl)CC1,-23.3
11,CCCCCCn1cnc2c(oc3nc4c(cc32)CCCC4)c1=O,5.16
12,O=C(Cc1ccc(Br)cc1)N1CCOCC1,13.6
13,Cc1nc(C)c(-c2ccc(SCc3ccc(Cl)cc3)nn2)s1,-14.7
14,CCOC(=O)N1CCN(C(=O)c2cc(-c3ccncc3)nc3ccccc23)CC1,-48.4
15,Cl.N=c1n(CCN2CCCC2)c2ccccc2n1CC(O)c1ccco1 (centres unmarked),-34
16,O=S(=O)(c1cccc(-c2nnc(SCc3ccc(Cl)cc3)o2)c1)N1CCCCC1,10.7
17,COc1ccc(OC)c(CNC(=O)Cn2nc(C)c3c(C)n(-c4ccc(C)cc4)nc3c2=O)c1,3.27
18,COc1ccc(NC(=O)CSc2nnc(-c3ccccc3C)n2N)cc1,31.2
